Test results published in PubChem BioAssay (EPA / NIEHS).
Inconclusive results are not listed. Activity calls are given as the source filed them. The calls were made as follows, unless noted: active = hit-call score of the fitted dose curve at least 0.9, where 1 is the maximum; inactive = score below 0.9.

Key:
[1] = ACEA_ER_80hr: ACEA Biosciences xCELLigence Real-Time Cell Analysis on Estrogen Receptor Agonism for Proliferation (AID 2282667; active = hit-call score of the fitted dose curve at least 0.9, where 1 is the maximum); details: T47D proliferation, impedance (xCELLigence), 80 h
Summary of the method: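 Impedance readout (RT-CES) of T47D proliferation at 80 h post-dose; gain of signal vs DMSO baseline. Compounds: 8 conc, 1:4 serial, top 100 uM final, ≤0.5% DMSO; biological duplicate.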

[2] = ATG_CRE_CIS: Attagene CIS-FACTORIAL HepG2 Assay for human cAMP Responsive Element (CRE) binding protein 3 (AID 2282926); details: HepG2 CRE cis-reporter, Attagene multiplexed mRNA; actives raise or lower the signal
Summary of the method: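 Endogenous CRE-binding activity in HepG2 is reported through a cis-regulated transfected reporter. Following a day of exposure, mRNA levels are determined by reverse transcription PCR and fluorescent fragment analysis; fits run in both directions versus DMSO.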

[3] = target: CCAAT/enhancer-binding protein beta (Homo sapiens) (UniProt P17676); test: ATG_C_EBP_CIS: Attagene CIS-FACTORIAL HepG2 Assay for human CCAAT/Enhancer Binding Protein (C/EBP) beta (AID 2282927); details: HepG2 Attagene cis-factorial transcription factor reporter; actives raise or lower the signal
CCAAT/enhancer-binding protein beta (Homo sapiens), sequence (P17676 whole entry, looked up): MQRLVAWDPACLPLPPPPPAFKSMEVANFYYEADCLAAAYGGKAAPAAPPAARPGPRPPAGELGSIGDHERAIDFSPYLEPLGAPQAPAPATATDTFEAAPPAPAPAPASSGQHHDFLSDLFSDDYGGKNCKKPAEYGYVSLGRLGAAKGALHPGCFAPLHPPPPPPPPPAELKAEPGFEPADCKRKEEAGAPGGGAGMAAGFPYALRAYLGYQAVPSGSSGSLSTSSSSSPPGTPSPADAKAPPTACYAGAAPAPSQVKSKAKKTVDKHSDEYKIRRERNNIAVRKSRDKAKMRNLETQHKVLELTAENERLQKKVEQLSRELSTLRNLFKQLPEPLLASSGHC
Summary of the method: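 Following a 24 h incubation with test chemical, transfected HepG2 cells yielded RNA whose reporter transcripts were quantified by RT-PCR and fluorescent capillary electrophoresis, with DMSO serving as baseline for bidirectional fitting.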

[4] = ATG_CMV_CIS: Attagene CIS-FACTORIAL HepG2 Assay for human CMV (Internal Marker) (AID 2282928); details: HepG2 CMV promoter reporter, transcription factor profiling; actives raise or lower the signal;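 also: endpoint acts as a background internal control marker rather than a target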
Summary of the method: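 Cell system: HepG2, transiently transfected multiple reporter units under cis promoters. Exposure: 24 h. Detection: RT-PCR, FAM labeling, HpaI digestion, capillary electrophoresis. Analysis: bidirectional, DMSO baseline.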

[5] = ATG_DR4_LXR_CIS: Attagene CIS-FACTORIAL HepG2 Assay for human Liver X Receptor (LXR), DR4 submotif (AID 2282929); details: HepG2 Attagene DR4 cis-reporter, mRNA transcription; actives raise or lower the signal
Summary of the method: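 After transient transfection with multiplexed cis-promoter reporter units, HepG2 cells received test chemicals for 24 h. Reporter mRNA induction, detected by fluorescence after RT-PCR and capillary electrophoresis, was scored relative to DMSO.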

[6] = target: Aryl hydrocarbon receptor (Homo sapiens) (UniProt P35869); test: ATG_Ahr_CIS: Attagene CIS-FACTORIAL HepG2 Assay for human Aryl Hydrocarbon Receptor (Ahr) (AID 2282930); details: HepG2 AhR cis-factorial reporter transcription; actives raise or lower the signal
Aryl hydrocarbon receptor (Homo sapiens), sequence (P35869 whole entry, looked up): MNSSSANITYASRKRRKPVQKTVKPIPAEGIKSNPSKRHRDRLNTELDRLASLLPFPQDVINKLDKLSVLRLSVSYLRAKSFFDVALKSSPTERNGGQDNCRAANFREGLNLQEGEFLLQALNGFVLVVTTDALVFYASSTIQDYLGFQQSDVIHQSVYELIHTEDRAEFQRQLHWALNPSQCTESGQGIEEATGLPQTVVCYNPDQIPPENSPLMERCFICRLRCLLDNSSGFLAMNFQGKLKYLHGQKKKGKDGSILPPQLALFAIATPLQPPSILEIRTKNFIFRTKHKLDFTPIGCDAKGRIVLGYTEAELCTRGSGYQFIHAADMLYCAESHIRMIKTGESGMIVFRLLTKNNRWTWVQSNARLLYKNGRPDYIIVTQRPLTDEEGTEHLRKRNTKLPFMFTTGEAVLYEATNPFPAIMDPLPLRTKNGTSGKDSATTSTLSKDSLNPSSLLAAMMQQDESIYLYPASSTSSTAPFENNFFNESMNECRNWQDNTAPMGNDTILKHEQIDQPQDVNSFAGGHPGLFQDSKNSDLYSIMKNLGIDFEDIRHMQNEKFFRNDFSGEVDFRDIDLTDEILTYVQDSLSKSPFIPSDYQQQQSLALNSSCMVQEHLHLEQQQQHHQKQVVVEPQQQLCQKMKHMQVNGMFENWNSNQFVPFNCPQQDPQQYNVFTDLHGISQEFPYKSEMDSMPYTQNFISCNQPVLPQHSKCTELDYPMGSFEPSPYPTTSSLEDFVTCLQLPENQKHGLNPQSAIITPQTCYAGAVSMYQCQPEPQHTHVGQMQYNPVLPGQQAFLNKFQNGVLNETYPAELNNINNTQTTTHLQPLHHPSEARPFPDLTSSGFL
Summary of the method: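 Values derive from bidirectional fitting against DMSO negative control. Underlying signal: cis-element reporter mRNA in transiently transfected HepG2, harvested 24 h post-dose and measured by RT-PCR plus capillary electrophoresis.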

## CCOP(=S)(OCC)Oc1nc(Cl)c(Cl)cc1Cl
[1]
  outcome: inactive
[2]
  outcome: inactive
[3]
  outcome: inactive
[4]
  AC50: 26.1 µM (active)
[5]
  AC50: 27.4 µM (active)
[6]
  AC50: 2.35 µM (active)

## NNC(=S)NN
[1]
  outcome: inactive
[2]
  outcome: inactive
[3]
  outcome: inactive
[4]
  outcome: inactive
[5]
  outcome: inactive
[6]
  outcome: inactive

## Nc1cccc(Cl)c1
[1]
  outcome: inactive
[2]
  outcome: inactive
[3]
  outcome: inactive
[4]
  outcome: inactive
[5]
  outcome: inactive
[6]
  outcome: inactive

## OCC(O)CCl (stereo not given)
[1]
  outcome: inactive
[2]
  outcome: inactive
[3]
  outcome: inactive
[4]
  outcome: inactive
[5]
  outcome: inactive
[6]
  outcome: inactive

## CCc1ccccc1C
[1]
  AC50: 0.0879 µM (active)
[2]
  outcome: inactive
[3]
  outcome: inactive
[4]
  outcome: inactive
[5]
  outcome: inactive
[6]
  outcome: inactive

## Oc1c(I)cc(I)cc1I
[1]
  outcome: inactive
[2]
  outcome: inactive
[3]
  outcome: inactive
[4]
  AC50: 49.3 µM (active)
[5]
  outcome: inactive
[6]
  AC50: 34.5 µM (active)

## COc1ccc(C=O)cc1
[1]
  outcome: inactive
[2]
  outcome: inactive
[3]
  outcome: inactive
[5]
  outcome: inactive
[6]
  outcome: inactive

## ClCc1cccnc1
[1]
  outcome: inactive
[2]
  AC50: 57 µM (active)
[3]
  outcome: inactive
[5]
  outcome: inactive
[6]
  outcome: inactive

## CC1(C)Cc2cccc(O)c2O1
[1]
  outcome: inactive
[2]
  outcome: inactive
[3]
  outcome: inactive
[4]
  outcome: inactive
[5]
  outcome: inactive
[6]
  outcome: inactive

## Fc1ccc(C2(Cn3cncn3)OC2c2ccccc2Cl)cc1 (stereo not given)
[1]
  outcome: inactive
[2]
  outcome: inactive
[3]
  outcome: inactive
[4]
  outcome: inactive
[5]
  outcome: inactive
[6]
  AC50: 13.3 µM (active)

## CCCCC(CC)CO[N+](=O)[O-] (stereo not given)
[1]
  outcome: inactive
[2]
  outcome: inactive
[3]
  outcome: inactive
[4]
  outcome: inactive
[5]
  outcome: inactive
[6]
  outcome: inactive

## O=C(OC1CCCCC1)c1ccccc1C(=O)OC1CCCCC1
[1]
  outcome: inactive
[2]
  outcome: inactive
[3]
  outcome: inactive
[4]
  AC50: 74.7 µM (active)
[5]
  AC50: 13.7 µM (active)
[6]
  AC50: 17.4 µM (active)

## CC(C)CCCCCCOC(=O)c1ccccc1C(=O)OCCCCCCC(C)C
[1]
  outcome: inactive
[2]
  outcome: inactive
[3]
  outcome: inactive
[4]
  outcome: inactive
[5]
  outcome: inactive
[6]
  outcome: inactive

## Cc1ccccc1C(=O)Nc1cccc(OC(C)C)c1
[1]
  outcome: inactive
[2]
  outcome: inactive
[3]
  outcome: inactive
[5]
  AC50: 158 µM (active)
[6]
  outcome: inactive

## CCOP(=S)(OCC)Oc1ccc(S(C)=O)cc1 (stereo not given)
[1]
  outcome: inactive
[2]
  outcome: inactive
[3]
  outcome: inactive
[4]
  outcome: inactive
[5]
  outcome: inactive
[6]
  AC50: 32.5 µM (active)

## COC(=O)c1sccc1S(=O)(=O)NC(=O)Nc1nc(C)nc(OC)n1
[1]
  outcome: inactive
[2]
  outcome: inactive
[3]
  outcome: inactive
[4]
  outcome: inactive
[5]
  outcome: inactive
[6]
  outcome: inactive

## [O-][Cl+2]([O-])O
[1]
  outcome: inactive
[2]
  outcome: inactive
[3]
  outcome: inactive
[4]
  outcome: inactive
[5]
  outcome: inactive
[6]
  outcome: inactive

## CCOP(=S)(OCC)SCCS(=O)(=O)CC
[1]
  outcome: inactive
[2]
  outcome: inactive
[3]
  outcome: inactive
[5]
  outcome: inactive
[6]
  outcome: inactive

## C(=NC1CCCCC1)=NC1CCCCC1
[1]
  outcome: inactive
[2]
  outcome: inactive
[3]
  outcome: inactive
[4]
  outcome: inactive
[5]
  AC50: 33.4 µM (active)
[6]
  outcome: inactive

## CCCCP(CCCC)CCCC
[1]
  outcome: inactive
[2]
  outcome: inactive
[3]
  outcome: inactive
[5]
  outcome: inactive
[6]
  outcome: inactive

## Nc1ccc(N=Nc2ccc(-c3ccc(N=Nc4c(S(=O)(=O)O)cc5cc(S(=O)(=O)O)c(N=Nc6ccccc6)c(O)c5c4N)cc3)cc2)c(N)c1
[1]
  outcome: inactive
[2]
  outcome: inactive
[3]
  outcome: inactive
[5]
  outcome: inactive
[6]
  outcome: inactive

## CC(C)(c1ccc(OCC2CO2)cc1)c1ccc(OCC2CO2)cc1 (stereo not given)
[1]
  outcome: inactive
[2]
  AC50: 36 µM (active)
[3]
  AC50: 51.6 µM (active)
[4]
  AC50: 49.2 µM (active)
[5]
  AC50: 25.9 µM (active)
[6]
  outcome: inactive

## C[C@@H](Oc1ccc(Cl)cc1Cl)C(=O)O
[1]
  outcome: inactive
[2]
  outcome: inactive
[3]
  outcome: inactive
[5]
  outcome: inactive
[6]
  outcome: inactive

## CN(C)P(=O)(N(C)C)N(C)C
[1]
  outcome: inactive
[2]
  outcome: inactive
[3]
  outcome: inactive
[4]
  outcome: inactive
[5]
  outcome: inactive
[6]
  outcome: inactive

## CC1(C)CCC(Cc2ccc(Cl)cc2)C1(O)Cn1cncn1 (stereo not given)
[1]
  outcome: inactive
[2]
  outcome: inactive
[3]
  outcome: inactive
[4]
  outcome: inactive
[5]
  AC50: 56.7 µM (active)
[6]
  AC50: 4.7 µM (active)

## O=CC=O
[1]
  outcome: inactive
[2]
  outcome: inactive
[3]
  outcome: inactive
[4]
  outcome: inactive
[5]
  outcome: inactive
[6]
  outcome: inactive

## COP(=S)(OC)Oc1ccc(Sc2ccc(OP(=S)(OC)OC)cc2)cc1
[1]
  AC50: 0.0233 µM (active)
[2]
  outcome: inactive
[3]
  outcome: inactive
[4]
  AC50: 15.5 µM (active)
[5]
  AC50: 100 µM (active)
[6]
  outcome: inactive
